Assay outcomes from PubChem.
The list is not random: actives were taken first. Their share in the collection is about 1.3%.
EPAC2 agonist: EPAC2 (human) agonism | Q8WZA2 | Potency, µM (doses to about 154 µM), usual class: activators | EPAC2 activation, biochemical qHTS; response scale: 100% = 6.5 mM cAMP response | actives 0.079% (n = 360,000); note: nearly all actives have a fitted effect of over 50% in size
Target sequence (Q8WZA2 whole entry, looked up): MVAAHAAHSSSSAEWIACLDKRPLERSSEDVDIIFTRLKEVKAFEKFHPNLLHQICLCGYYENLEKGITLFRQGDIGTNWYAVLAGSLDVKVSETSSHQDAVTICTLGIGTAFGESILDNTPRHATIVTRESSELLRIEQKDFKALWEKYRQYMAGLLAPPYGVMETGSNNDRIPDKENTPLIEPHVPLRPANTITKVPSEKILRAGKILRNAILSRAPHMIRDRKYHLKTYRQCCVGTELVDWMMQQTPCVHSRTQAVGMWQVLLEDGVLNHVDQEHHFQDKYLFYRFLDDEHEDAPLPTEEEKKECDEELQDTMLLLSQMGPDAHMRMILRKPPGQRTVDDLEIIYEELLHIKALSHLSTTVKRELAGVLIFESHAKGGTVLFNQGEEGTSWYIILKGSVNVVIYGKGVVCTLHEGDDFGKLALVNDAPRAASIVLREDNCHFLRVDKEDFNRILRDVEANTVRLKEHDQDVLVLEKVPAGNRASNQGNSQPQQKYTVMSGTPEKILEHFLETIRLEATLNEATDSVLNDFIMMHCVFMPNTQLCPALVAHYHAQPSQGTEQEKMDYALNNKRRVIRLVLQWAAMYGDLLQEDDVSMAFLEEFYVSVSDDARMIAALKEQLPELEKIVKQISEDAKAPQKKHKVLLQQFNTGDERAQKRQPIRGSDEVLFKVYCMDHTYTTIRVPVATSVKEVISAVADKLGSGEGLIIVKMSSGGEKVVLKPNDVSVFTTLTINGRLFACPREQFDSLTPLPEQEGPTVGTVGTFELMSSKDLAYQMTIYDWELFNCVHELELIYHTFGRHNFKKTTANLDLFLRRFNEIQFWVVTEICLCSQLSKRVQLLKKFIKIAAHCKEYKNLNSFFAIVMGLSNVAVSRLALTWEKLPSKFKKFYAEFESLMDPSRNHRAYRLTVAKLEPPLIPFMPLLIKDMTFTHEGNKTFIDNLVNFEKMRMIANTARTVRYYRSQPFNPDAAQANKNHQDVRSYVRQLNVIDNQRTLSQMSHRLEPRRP
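Each well held 100 nM EPAC2, 250 nM RAP1B-BODIPY-GDP and 50 uM GDP. Fluorescence, read at 5-min intervals to 30 min, was referenced to a 6.5 mM cAMP positive control.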
BRCA1 expr act: increases BRCA1 expression; MCF7-BRCA1-FFLuc reporter, luminescence, 48 h; response scale: scaled: vehicle 0%, 10 µM genistein 100%; Potency, µM (doses to about 46.1 µM), usual class: activators; actives 1.1% (n = 380,000); AID 624202; note: nearly all actives have a fitted effect of over 80% in size
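Using MCF7 cells harboring a BRCA1 firefly luciferase reporter, plated 2 h before compound pinning, the screen measured luminescence after 48 h incubation. Responses were normalized to DMSO and 10 microM genistein, then fitted for concentration-effect.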
EPAC2 antagonist: EPAC2 (human) antagonism. Q8WZA2. EPAC2 GEF exchange of Rap1B-BODIPY-GDP, fluorescence. Potency, µM (top dose mostly 114 µM), usual class: inhibitors. actives 0.18% (n = 360,000); note: nearly all actives have a fitted effect of over 45% in size
RGS4 inhibitor: blocks human RGS4-accelerated GTP hydrolysis. AID 504845. Transcreener GDP fluorescence polarization, RGS4-accelerated GTP hydrolysis. actives 0.039% (n = 390,000). P49798. Potency, µM (highest dose often 114 µM), actives largely listed as inhibitors; note: nearly all actives have a fitted effect of over 75% in size
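MLSMR compounds (23 nl, pin-transferred) preincubated 10 min at room temperature with a 500nM (2x) first reagent, then RGS4 at 900nM (2x) plus Transcreener GDP mix added; fluorescence polarization (620/688 nm) read before and after 90 min at 30 °C.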
EPAC1 ag: EPAC1 (human) agonism. O95398. EPAC1 agonist qHTS, biochemical assay; response scale: 100% = response to 6.5 mM cAMP. Potency, µM (top dose mostly 154 µM), most hits filed as activators. actives 0.073% (n = 360,000); note: nearly all actives have a fitted effect of over 60% in size
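Fluorescent GDP-exchange assay: 100 nM EPAC1 with 250 nM Rap1B preloaded with BODIPY-GDP and 50 uM GDP; compounds tested as concentration series, 5 min at room temperature, then read every 5 min for 30 min (ex 480/em 540 nm); normalized to 6.5 mM cAMP.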
EPAC1 antagonist: blocks human EPAC1 exchange factor. actives 0.14% (n = 360,000). O95398. Potency, µM (doses to about 115 µM), hits mostly inhibitors. EPAC1 GEF assay, Rap1b-BODIPY-GDP exchange fluorescence; note: nearly all actives have a fitted effect of over 50% in size
A number is an active result; i = inactive; ? = inconclusive; nt = not tested or not shown; ! = repeats disagree. Calls come from the whole dose curve; as a rule, active = well fitted curve in the direction sought with a large enough effect; inconclusive = small, poorly fitted or top-dose-only effect, or another doubt; inactive = no such curve, though single readings can be large; an effect the other way counts as inactive or inconclusive.

SMILES	EPAC2 agonist	BRCA1 expr act	EPAC2 antagonist	RGS4 inhibitor	EPAC1 ag	EPAC1 antagonist
COc1ccc(-n2nc(C(=O)NCC(=O)N3CCC4(CC3)OCCO4)c3ccccc3c2=O)cc1OC	i	10µM	i	i	i	i
O=c1c2ccccc2nc(-c2ccccc2)n1-c1ccccc1	i	i	i	i	i	i
Cn1cc(/C=C2\C(=O)NC(=O)N(c3ccccc3)C2=O)c2ccccc21	100µM	i	i	i	i	i
COc1cccc(-n2nc(C(=O)N3CCC4(CC3)OCCO4)c3ccccc3c2=O)c1	i	i	i	i	i	i
CC(=O)OC1CC(OC2C(O)CC(OC3C(O)CC(OC4CCC5(C)C(CCC6C5CC(O)C5(C)C(C7=CC(=O)OC7)CCC65O)C4)OC3C)OC2C)OC(C)C1OC1OC(CO)C(O)C(O)C1O (stereo not drawn)	112µM	i	89µM	i	i	i
O=C(c1cc(-c2ccc(Cl)cc2)n(-c2ccc(Cl)cc2Cl)n1)N1CCOCC1	10µM	i	i	i	i	i
Cc1ccc(N2C(=O)NC(=O)/C(=C\C=C\c3ccco3)C2=O)cc1C	i	i	i	?	i	56µM
COCCNC(=O)c1c(N)n(CCC(C)C)c2nc3ccccc3nc12	i	i	79µM	i	i	45µM
CN1C2CCC1CC(OC(=O)c1cc(Cl)cc(Cl)c1)C2 (stereo not drawn)	i	i	i	30µM!	i	i
COC(=O)c1cn(C(=O)c2cccc3ccccc23)c2ccccc12	i	i	8.9µM	i	i	i
O=C(c1cc(-c2cccc(Cl)c2)on1)N1CCOCC1	i	10µM	i	i	i	i
O=C(CSc1nnc(NC(=O)c2ccccc2F)s1)NCc1ccc(F)cc1	i	5µM	i	i	i	i
CCCCOC(=O)C1=C(N)OC2=C(C(=O)CC(C)(C)C2)[C@]12C(=O)N(C)c1ccccc12	i	i	i	i	i	i
Clc1cccc(Cl)c1Cn1nnc(N2CCCC2)n1	i	11µM	i	i	i	i
CCOC(=O)C1C(=O)N(C)C2(C)CC1c1cc(OC)ccc1O2 (stereo not drawn)	i	i	i	i	i	i
O=c1[nH]c2ccccc2n1C1CCN(C(c2nnnn2Cc2ccccc2)C2CC2)CC1 (stereo not drawn)	i	i	i	nt	i	i
O=C1NC(=O)N(Cc2ccco2)C(=O)/C1=C/C=C/c1ccco1	i	i	i	?	i	56µM
C=C(C)[C@H]1CN[C@H](C(=O)O)[C@@H]1CC(=O)O	nt	nt	nt	i	nt	nt
O=[N+]([O-])c1ccc(N(CCO)CCO)c2c1no[n+]2[O-]	i	i	?	nt	i	56µM
CCOC(=O)C(=O)NC1CCSC1=O (stereo not drawn)	i	i	i	i	i	i
COc1cc(C(=O)OC2C[C@H]3CC[C@@H](C2)N3)ccc1O (stereo partly drawn)	i	i	i	i	i	i
O=c1oc(Cl)c(Cl)c2ccccc12	i	i	i	11µM!	i	?
O=c1c2ccccc2[se]n1-c1ccccc1	i	i	i	0.67µM	i	i
Cc1ccc(N2C(=O)NC(=O)/C(=C\C=C\c3ccco3)C2=O)cc1	i	i	i	?	i	?
CCN1/C(=C/C=C/C2=[N+](CC)c3ccccc3C2(C)C)C(C)(C)c2ccccc21	18µM	i	i	nt	56µM	i
SMILES	EPAC2 agonist	BRCA1 expr act	EPAC2 antagonist	RGS4 inhibitor	EPAC1 ag	EPAC1 antagonist
CN(N=O)c1cc(O)ccc1O	nt	i	nt	24µM	nt	nt
CCSc1nnc(NC(=O)c2cccn(Cc3ccccc3Cl)c2=O)s1	nt	i	nt	i	nt	nt
O=C1NC(=O)N(Cc2ccccc2)C(=O)/C1=C\C=C\c1ccco1	i	i	i	?	i	56µM
O=C1NC(=O)C(=Cc2cn(CCOc3ccc4c(c3)OCO4)c3ccccc23)C(=O)N1	100µM	i	i	i	i	i
O=C(O)[C@H]1[C@H]2CN[C@H](C(=O)O)[C@H]21	nt	nt	nt	6µM	nt	nt
O=C(Oc1ccc(Cl)cc1)N1CCOCC1	i	i	i	?	i	i
Cc1cccc(OC(=O)N2CCOCC2)c1	i	i	i	i	i	i
